Each structure is given as a SMILES string. Several values for one entry are separate records, joined by “and”; a condition that tells them apart may be missing. Identical values can stand only once. Inconclusive results are not listed. Where a structure was tested more than once in an assay, its records may differ in their call. Activity calls are given as the source filed them. Calls come from the whole dose curve; as a rule, active = well fitted curve in the direction sought with a large enough effect in the repeat runs; inconclusive = weak or mixed curves; inactive = no such curve, though single readings can be large; an effect the other way counts as inactive or inconclusive.

For experiment [1], the target named is Cytochrome P450 2C19 (Homo sapiens) (UniProt P33261). Put plainly: Cytochrome P450 Family 2 Subfamily C Member 19 (CYP2C19) small molecule antagonists: luciferase reporter qHTS assay (AID 1671197). Note: nearly all actives have a fitted effect of over 65% in size. Note: potency is the fitted concentration of half-maximal effect. In a few lines:
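Compounds were tested on CYP2C19 activity via proluciferin conversion to luciferin. The 37C, 1 h reaction followed NADPH addition; detection reagent stopped it.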
For orientation: Reporter assays use an easily measured gene product as a stand-in for the process of interest.

In experiment [2] the target is Cytochrome P450 2C9 (Homo sapiens) (UniProt P11712). Put plainly: Cytochrome P450 Family 2 Subfamily C Member 9 (CYP2C9) small molecule antagonists: luciferase reporter qHTS assay (AID 1671198). Note: nearly all actives have a fitted effect of over 50% in size. Note: potency is the fitted concentration of half-maximal effect. In a few lines:
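CYP2C9 activity was measured with a P450-Glo proluciferin substrate. Enzyme–substrate mix was held with compound for 10 min at room temperature, then NADPH regeneration solution was added for 1 h at 37C. Luciferin product was read as luminescence.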

Experiment [3] deals with Cytochrome P450 1A2 (Homo sapiens) (UniProt P05177). Put plainly: Cytochrome P450 Family 1 Subfamily A Member 2 (CYP1A2) small molecule antagonists: luciferase reporter qHTS assay (AID 1671199). Note: nearly all actives have a fitted effect of over 50% in size. Note: potency is the fitted concentration of half-maximal effect. In a few lines: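 Luminescence from luciferin formed by CYP1A2 from a proluciferin substrate, read 20 min after detection reagent. Compound was pre-incubated 10 min with enzyme-substrate, and reaction started with NADPH regeneration solution for 1 h at room temperature; furafylline control.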

Experiment [4] addresses Voltage-gated inwardly rectifying potassium channel KCNH2 (Homo sapiens) (UniProt Q12809). Put plainly: Human Ether-a-go-go-Related Gene (hERG) channel small molecule antagonists: fluorescence cell-based qHTS assay (AID 1671200).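 Note: hERG-expressing U2OS cells given a thallium stimulus after FluxOR II dye loading; series mostly up to about 77 µM; nearly all actives have a fitted effect of over 50% in size.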 In a few lines: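 Quantitative HTS in hERG-U2OS cells: thallium entry through the channel reports activity, read as continuous 480/540 nm fluorescence over 2 min after stimulus addition.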

The target in experiment [5] is Cytochrome P450 3A4 (Homo sapiens) (UniProt P08684). Put plainly: Cytochrome P450 Family 3 Subfamily A Member 4 (CYP3A4) small molecule antagonists: luciferase reporter qHTS assay (AID 1671201). Note: nearly all actives have a fitted effect of over 50% in size. Note: potency is the fitted concentration of half-maximal effect. In a few lines:
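Inhibition of CYP3A4 is measured as loss of light: the enzyme converts a proluciferin substrate to luciferin, detected luminescently. Reaction ran 1 h at room temperature with NADPH regeneration after a 10 min compound preincubation.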

Chain of Voltage-gated inwardly rectifying potassium channel KCNH2 (Homo sapiens) (Q12809 whole entry, looked up): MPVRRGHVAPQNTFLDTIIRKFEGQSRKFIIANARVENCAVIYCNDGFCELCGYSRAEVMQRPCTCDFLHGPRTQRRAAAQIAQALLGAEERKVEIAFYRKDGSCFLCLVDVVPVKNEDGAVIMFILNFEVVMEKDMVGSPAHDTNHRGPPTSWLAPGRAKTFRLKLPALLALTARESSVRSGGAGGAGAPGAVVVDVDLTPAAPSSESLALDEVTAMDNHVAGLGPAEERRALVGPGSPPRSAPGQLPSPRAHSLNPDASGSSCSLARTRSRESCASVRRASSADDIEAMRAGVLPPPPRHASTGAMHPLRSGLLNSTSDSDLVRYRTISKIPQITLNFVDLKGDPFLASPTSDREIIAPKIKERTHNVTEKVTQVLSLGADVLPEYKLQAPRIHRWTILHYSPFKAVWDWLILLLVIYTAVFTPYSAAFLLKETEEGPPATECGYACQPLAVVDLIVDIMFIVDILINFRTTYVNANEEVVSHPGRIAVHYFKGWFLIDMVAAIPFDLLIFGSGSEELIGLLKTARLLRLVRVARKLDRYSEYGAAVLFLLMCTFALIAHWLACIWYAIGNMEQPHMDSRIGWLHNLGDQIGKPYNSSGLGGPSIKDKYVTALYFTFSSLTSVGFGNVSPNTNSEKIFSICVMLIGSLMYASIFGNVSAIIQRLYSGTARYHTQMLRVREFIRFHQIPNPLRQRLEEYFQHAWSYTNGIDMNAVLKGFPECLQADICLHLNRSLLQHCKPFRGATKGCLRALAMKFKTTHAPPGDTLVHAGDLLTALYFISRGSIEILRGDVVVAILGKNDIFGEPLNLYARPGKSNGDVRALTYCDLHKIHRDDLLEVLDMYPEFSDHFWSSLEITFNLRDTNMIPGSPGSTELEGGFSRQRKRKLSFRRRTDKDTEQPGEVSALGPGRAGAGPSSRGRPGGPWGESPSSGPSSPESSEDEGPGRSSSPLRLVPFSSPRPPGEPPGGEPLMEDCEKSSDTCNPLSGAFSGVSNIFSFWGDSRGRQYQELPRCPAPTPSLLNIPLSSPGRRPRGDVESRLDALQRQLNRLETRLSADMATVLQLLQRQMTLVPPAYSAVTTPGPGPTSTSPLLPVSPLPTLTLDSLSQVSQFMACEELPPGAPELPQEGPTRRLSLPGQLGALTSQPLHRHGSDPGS
Chain of Cytochrome P450 3A4 (Homo sapiens) (P08684 whole entry, looked up): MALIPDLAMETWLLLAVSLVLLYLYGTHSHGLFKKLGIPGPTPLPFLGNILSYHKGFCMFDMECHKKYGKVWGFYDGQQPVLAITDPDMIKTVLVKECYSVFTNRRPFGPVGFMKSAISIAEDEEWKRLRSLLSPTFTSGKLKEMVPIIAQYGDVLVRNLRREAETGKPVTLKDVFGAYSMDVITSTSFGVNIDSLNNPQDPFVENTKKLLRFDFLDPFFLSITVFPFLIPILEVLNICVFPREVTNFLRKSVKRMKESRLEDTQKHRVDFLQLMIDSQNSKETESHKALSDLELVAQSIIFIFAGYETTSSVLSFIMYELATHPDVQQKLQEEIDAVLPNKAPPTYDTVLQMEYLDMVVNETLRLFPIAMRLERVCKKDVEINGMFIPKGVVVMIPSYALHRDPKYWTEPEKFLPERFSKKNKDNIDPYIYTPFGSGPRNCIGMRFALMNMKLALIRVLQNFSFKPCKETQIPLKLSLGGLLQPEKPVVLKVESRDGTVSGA
Chain of Cytochrome P450 1A2 (Homo sapiens) (P05177 whole entry, looked up): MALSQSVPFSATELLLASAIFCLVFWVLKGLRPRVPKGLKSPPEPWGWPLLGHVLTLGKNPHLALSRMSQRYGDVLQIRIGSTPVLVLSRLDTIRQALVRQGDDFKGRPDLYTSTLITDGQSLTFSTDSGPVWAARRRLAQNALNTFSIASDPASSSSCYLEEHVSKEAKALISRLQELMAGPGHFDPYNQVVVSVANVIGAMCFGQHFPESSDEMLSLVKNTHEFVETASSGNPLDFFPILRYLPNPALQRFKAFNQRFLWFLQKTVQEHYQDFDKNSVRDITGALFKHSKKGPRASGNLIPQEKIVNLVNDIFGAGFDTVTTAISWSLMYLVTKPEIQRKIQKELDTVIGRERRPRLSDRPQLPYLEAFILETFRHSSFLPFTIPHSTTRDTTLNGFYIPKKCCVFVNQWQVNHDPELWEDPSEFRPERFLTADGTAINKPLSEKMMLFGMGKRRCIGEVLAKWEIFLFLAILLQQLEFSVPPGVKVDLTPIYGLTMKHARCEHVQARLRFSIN
Chain of Cytochrome P450 2C19 (Homo sapiens) (P33261 whole entry, looked up): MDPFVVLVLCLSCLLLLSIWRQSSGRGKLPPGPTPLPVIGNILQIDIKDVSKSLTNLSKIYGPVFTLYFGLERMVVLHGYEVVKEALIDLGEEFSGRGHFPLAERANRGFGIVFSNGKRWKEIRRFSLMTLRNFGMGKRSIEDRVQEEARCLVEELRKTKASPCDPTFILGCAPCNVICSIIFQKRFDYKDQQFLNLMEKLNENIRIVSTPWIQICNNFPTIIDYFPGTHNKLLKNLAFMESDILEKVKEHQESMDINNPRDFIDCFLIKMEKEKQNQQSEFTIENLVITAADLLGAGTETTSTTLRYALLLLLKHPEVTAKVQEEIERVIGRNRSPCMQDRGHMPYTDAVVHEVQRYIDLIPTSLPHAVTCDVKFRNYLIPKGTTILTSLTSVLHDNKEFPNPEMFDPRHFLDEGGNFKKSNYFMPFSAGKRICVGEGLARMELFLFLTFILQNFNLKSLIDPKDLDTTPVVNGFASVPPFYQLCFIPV
Chain of Cytochrome P450 2C9 (Homo sapiens) (P11712 whole entry, looked up): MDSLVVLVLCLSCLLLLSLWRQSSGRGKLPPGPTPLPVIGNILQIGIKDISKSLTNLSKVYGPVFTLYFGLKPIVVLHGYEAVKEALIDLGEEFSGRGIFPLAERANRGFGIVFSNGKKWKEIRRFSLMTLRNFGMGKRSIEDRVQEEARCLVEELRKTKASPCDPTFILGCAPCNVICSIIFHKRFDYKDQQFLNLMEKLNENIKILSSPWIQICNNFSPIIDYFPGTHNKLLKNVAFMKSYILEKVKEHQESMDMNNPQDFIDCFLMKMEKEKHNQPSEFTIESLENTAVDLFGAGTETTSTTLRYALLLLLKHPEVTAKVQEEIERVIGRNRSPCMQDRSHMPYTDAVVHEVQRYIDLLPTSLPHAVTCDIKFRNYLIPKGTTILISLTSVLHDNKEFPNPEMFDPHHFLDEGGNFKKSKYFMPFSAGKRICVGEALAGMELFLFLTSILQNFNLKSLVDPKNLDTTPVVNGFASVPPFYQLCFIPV

Take `CCC[N+](=O)[O-]`: the Potency in experiment [1] is 27.8 µM (active). Moreover, the Potency result in experiment [2], in experiment [3], in experiment [4] and in experiment [5] was “inactive” each time.
Turning to `CC(C)C1(C)N=C(c2nc3ccccc3cc2C(=O)O)NC1=O` (stereo unspecified), the Potency result in experiment [1], in experiment [2], in experiment [3], in experiment [4] and in experiment [5] was “inactive” each time.
On to `O=C1CCCN1`, for which the Potency in experiment [1] is 8.05 µM (active) and inactive; in experiment [5], 7.17 µM (active) and inactive. In addition, the Potency entry in experiment [2], in experiment [3] and in experiment [4] was “inactive” throughout.
As for `C1CC2OC2CC1C1CO1` (stereo unspecified), the Potency in experiment [1] is 69.7 µM (active). The Potency result in experiment [2], in experiment [3], in experiment [4] and in experiment [5] was “inactive” each time.
Regarding `O=Cc1cccc(Oc2ccccc2)c1`, the Potency in experiment [1] was 16 µM (active) and 71 µM (active); in experiment [2], 40.2 µM (active); in experiment [3], 35.9 µM (active) and inactive. In addition, the Potency result in experiment [4] and in experiment [5] was “inactive” each time.
For `O=c1n(Cl)c(=O)n(Cl)c(=O)n1Cl`, the Potency entry in experiment [1], in experiment [2], in experiment [3], in experiment [4] and in experiment [5] was “inactive” each time.
With `Nc1ccccc1C(=O)O`, the Potency entry in experiment [1], in experiment [2], in experiment [4] and in experiment [5] was “inactive” throughout. In addition, in experiment [3], the Potency was 40.1 µM (active) and inactive.
In the case of `CCC12COCN1COC2`, the Potency was 35.6 µM (active) in experiment [1]; 40 µM (active) and inactive in experiment [5]. Moreover, the Potency result in experiment [2], in experiment [3] and in experiment [4] was “inactive” in each case.
In the case of `CC(C)(C)C(O)(CCc1ccc(Cl)cc1)Cn1cncn1` (stereo unspecified), the Potency in experiment [1] was 640 nM (active) and 448 nM (active); in experiment [2], 3.21 µM (active) and 3.56 µM (active); in experiment [3], 32.1 µM (active) and 28.3 µM (active); in experiment [5], 114 nM (active) and 200 nM (active). In addition, the Potency entry in experiment [4] was “inactive”.
With `CCOP(=S)(OCC)SCCSCC`, the Potency in experiment [1] is 3.67 µM (active) and 1.07 µM (active); in experiment [2], 32.7 µM (active) and 15.1 µM (active); in experiment [3], 26 µM (active) and 7.57 µM (active); in experiment [5] it was 4.12 µM (active) and 3.8 µM (active). In addition, in experiment [4], the Potency result was “inactive”.
Consider `C=CCO`, for which the Potency result in experiment [1], in experiment [2], in experiment [3], in experiment [4] and in experiment [5] was “inactive” each time.
Turning to `C[C@]12CC[C@H]3[C@@H](CC[C@@]45O[C@@H]4C(O)=C(C#N)C[C@]35C)[C@@H]1CC[C@@H]2O`, the Potency entry in experiment [1], in experiment [2], in experiment [3], in experiment [4] and in experiment [5] was “inactive” each time.
As for `C1CN2CCN1CC2`, the Potency entry in experiment [1], in experiment [2], in experiment [3], in experiment [4] and in experiment [5] was “inactive” each time.
`Nc1c(Cl)c(Cl)nc(C(=O)O)c1Cl`: the Potency entry in experiment [1] was “inactive and 8.22 µM (active)”; in experiment [2], “inactive and 65.3 µM (active)”; in experiment [3], 39.5 µM (active) and inactive. For the same compound, the Potency result in experiment [4] and in experiment [5] was “inactive” each time.
In the case of `COC(=O)c1ccccc1C(=O)OC`, the Potency is 71.4 µM (active) in experiment [1]; 31.9 µM (active) and 25.2 µM (active) in experiment [3]. For the same compound, the Potency result in experiment [2], in experiment [4] and in experiment [5] was “inactive” each time.
As to `CNC(=O)Oc1ccccc1OC(C)C`, the Potency result in experiment [1], in experiment [2], in experiment [4] and in experiment [5] was “inactive” each time. In addition, the Potency in experiment [3] is 35.6 µM (active).
`O=c1[nH]c2ccccc2c(=O)o1`: the Potency result in experiment [1], in experiment [2], in experiment [4] and in experiment [5] was “inactive” each time. In experiment [3], the Potency result was “inactive and 35.6 µM (active)”.
In the case of `CN=C=S`, the Potency in experiment [1] was 80.4 µM (active) and inactive; in experiment [3], 40.3 µM (active). The Potency entry in experiment [2], in experiment [4] and in experiment [5] was “inactive” each time.
In the case of `CCOC(=O)c1ccccc1C(=O)OCC`, the Potency in experiment [3] is 3.22 µM (active) and 3.17 µM (active). In addition, the Potency entry in experiment [4] and in experiment [5] was “inactive” throughout.
Take `CCCCN(CCCC)SN(C)C(=O)Oc1cccc2c1OC(C)(C)C2`: the Potency in experiment [1] was 36.2 µM (active) and 71 µM (active); in experiment [2] it was 40.6 µM (active) and 31.7 µM (active); in experiment [3], 36.2 µM (active) and 39.9 µM (active); in experiment [5] it was 14.4 µM (active) and 12.6 µM (active). The Potency result in experiment [4] is “inactive”.
Consider `CCCCN(CC)C(=O)SCCC`, for which the Potency in experiment [1] was 80.5 µM (active) and inactive. The Potency entry in experiment [2], in experiment [3], in experiment [4] and in experiment [5] was “inactive” each time.
Turning to `Cc1cccc([N+](=O)[O-])c1`, the Potency result in experiment [1], in experiment [2], in experiment [3], in experiment [4] and in experiment [5] was “inactive” in each case.
Consider `NCCc1ccc(O)cc1`, for which the Potency is 49.9 µM (active) and inactive in experiment [1]; 39.6 µM (active) and inactive in experiment [3]. The Potency entry in experiment [4] is “inactive”.
For `CC(NC(C)(C)C)C(=O)c1cccc(Cl)c1` (stereo unspecified), the Potency entry in experiment [2], in experiment [3] and in experiment [5] was “inactive” each time.
As for `OCCN(CCO)CCO`, the Potency result in experiment [1], in experiment [2], in experiment [4] and in experiment [5] was “inactive” each time.
As for `CC1C=[C-]C=C1.[C-]#[O+].[C-]#[O+].[C-]#[O+].[Mn]`, the Potency entry in experiment [1], in experiment [2], in experiment [4] and in experiment [5] was “inactive” each time.
Take `Cc1[nH]c(=O)n(C(C)(C)C)c(=O)c1Cl`: in experiment [1], the Potency is 71.7 µM (active) and 31.7 µM (active). For the same compound, the Potency result in experiment [2], in experiment [4] and in experiment [5] was “inactive” throughout.
